# Compound activity: PubChem, National Center for Advancing Translational Sciences (NCATS)
# A selection: hits, their analogues and other compounds. The true share with any hit is near 2.6%.
# Prx2 Sm inh: Schistosoma Mansoni Peroxiredoxins (Prx2); Schistosoma mansoni peroxiredoxin 2 (Prx2); S. mansoni Prx2 activity coupled to TGR/GSH (TGR is thioredoxin glutathione reductase), NADPH fluorescence loss, qHTS; Potency, µM; hit rate 0.07% among 65,000; AID 448, 2006
#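 qHTS, coupled TGR/Prx2 format; 15 min compound preincubation at RT; reaction started with H2O2 (2.5 mM aliquot); kinetic NADPH fluorescence decrease, ex 365/em 450 nm.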
# LT uptake inh: qHTS Assay for Anthrax Lethal Toxin Internalization | Cells, anthrax lethal toxin internalization, FRET ratio (460/530) | Potency, µM (series often up to 40 µM), inactives show at the top dose activity change, negative = inhibition, usual class: inhibitors | hit rate 0.67% among 70,000 | AID 912, 2007; also: % is scaled to controls: 0 for no effect and ±100 for the full control effect; nearly all actives have a fitted effect of over 50% in size
# AmpC nodet inh: Promiscuous and Specific Inhibitors of AmpC Beta-Lactamase (assay without detergent); AmpC nitrocefin hydrolysis, absorbance 480 nm, no detergent; P00811; Potency, µM (doses to about 28.7 µM), inactives show at the highest dose activity change, negative = inhibition; hit rate 1.8% among 71,000; also: % of control where 0% means no effect
#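 AmpC in 20 mM phosphate buffer pH 7.0 was preincubated 15 min at room temperature with compounds. Nitrocefin (800 uM stock) was then added and hydrolysis followed at 480 nm every 20 s for 4 min.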
# AmpC det inh: Promiscuous and Specific Inhibitors of AmpC Beta-Lactamase (assay with detergent); P00811; purified AmpC, nitrocefin hydrolysis with detergent; Potency, µM (titrated, usually from 28.7 µM), for inactives: top-dose activity change, negative = inhibition; hit rate 0.09% among 71,000; AID 584, 2007; active = well fitted curve in the direction sought with a large enough effect; inconclusive = small, poorly fitted or top-dose-only effect; also: % is scaled to controls: 0 for no effect and ±100 for the full control effect
#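 E. coli AmpC (5.3 nM) in 20 mM phosphate pH 7.0 with 0.01% Triton X-100, preincubated 15 min RT with compound; nitrocefin (2 uL of 800 uM stock) hydrolysis followed by 480 nm absorbance every 20 s over 4 min.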
# Starred values were filed as active, the others as inactive; ? = inconclusive; · = not tested or not shown; ! = a repeat was not active; [ ] = another dose, or the depositor's remark. Unless noted, calls follow the shape of the full dose curve. Potency is read from the fitted curve at half-maximal effect.
SMILES,Prx2 Sm inh,LT uptake inh,AmpC nodet inh,AmpC det inh
CCCC[C@@H]1C[C@H]1C(NC(=O)c1ccccc1)c1ccccc1 (some centres undefined),>57,2%,-20%,-2%
CO[C@@H]1COC(=O)[C@H](C)NC(=O)C/C=C\[C@@H](C)[C@H](OC)COC(=O)[C@H](C)NC(=O)C/C=C\[C@H]1C,·,1%[8 µM],·,·
O=C(Cn1nc(Cc2ccncc2)c2ccccc2c1=O)N1CCc2ccccc2C1,>57,-1%,4µM*[single pt active],11%
NC(=O)CN1CCN(C(=O)NC2CCCCC2)CC1,>57,-2%,3.2µM*[single pt active],16%
Cc1ccc2c(c1)NC(=O)C(CC(=O)NCc1cccnc1)O2 (centres undefined),>57,-25%,4µM*[single pt active],10%
CN(CCC#N)C(=O)Cn1nc(Cc2ccncc2)c2ccccc2c1=O,>57,-4%,4µM*[single pt active],11%
COc1cccc(-c2nc(NC3CCNCC3)c3ccccc3n2)c1,>57,-23%,15%,3%
O=C(c1cccc(F)c1)N1CCC2(CC1)CCN(c1ncccn1)CC2,>57,-4%,98%,-1%
COc1ccc(OC)c(C2CC(=O)N3CN(c4cccc(Cl)c4)CSC3=C2C#N)c1 (centres undefined),>57,-30%,-23%,8%
COc1ccc(S(=O)(=O)Cc2ccc(C(=O)NCc3ccc(F)cc3)o2)cc1,>57,?,4µM*[single pt active],6%
CCCC/C(C)=C/[C@@H](NP(=O)(c1ccccc1)c1ccccc1)c1ccccc1,·,10µM*,41%,14%
CN(C)Cc1c[nH]c2ccccc12,>57,?,85%,0%
COc1ccc(OC)c(C2=NOC(C(=O)Nc3cc(C)nn3-c3ccccc3)C2)c1 (centres undefined),>57,-12%,4µM*[single pt active],11%
Clc1ccc(Nc2ncnc3c2cnn3-c2ccccc2)cc1,>57,10µM*,-4%,6%
Nc1ccc(-c2ccc(N)c(O)c2)cc1O,·,?,0.79µM*,12%
COc1cc(OC)cc(OCC(O)Cn2ccnc2C)c1 (centres undefined),>57,-10%,18%,10%
CCOC(=O)C1CCCN(c2c(NCCCN(C)c3ccccc3)c(=O)c2=O)C1 (centres undefined),>57,?,42%,11%
COc1cc2c(cc1OC)[C@H](c1ccccc1)CN(C)CC2,>57,5%,9%,-4%
COc1ccccc1OCC(=O)Nc1oc(-c2ccccc2)c(-c2ccccc2)c1C#N,>57,-24%,-17%,-2%
